Earlier results on 42 compounds are cited in PubChem BioAssay AID977608.

The structures appear in SMILES notation. Screen size: about 4,300 compounds; about 4,300 (100%) were called active. Cut-off not given; nearly all actives show IC50 up to about 1400 µM. So high a share suggests a set chosen from earlier hits. The list shows a part of the results.

This data set can be described thus: protein-ligand inhibition affinities from structures – PDB-derived complexes (AID 977608).

For `O=C(Cc1ccccc1)Nc1nnc(CC=S)s1`, the half-maximal inhibitory concentration (IC50) (literature IC50, protein: human glutaminase, PDB entry 3vp1) was 3300 nM (active).

Turning to `COc1cc(-c2ccc(NNc3ccc4c(S(O)(O)O)cc(S(O)(O)O)c(N)c4c3O)c(OC)c2)ccc1N=Nc1ccc2c(S(O)(O)O)cc(S(O)(O)O)c(N)c2c1O`, the IC50 (literature IC50, protein: Macrophage migration inhibitory factor, PDB entry 3u18) is 810 nM (active).

Turning to `O=c1cc([C@H]2CCN[C@@H](Cc3ccccc3)C2)o[nH]1`, the IC50 (literature IC50, protein: plasminogen kringle 1, PDB entry 4cik) is 370 nM (active).

For the compound `C[C@@]1(c2cc(NC(=O)c3ccc(Cl)cn3)ccc2F)C[C@@H]2C[C@@H]2C(N)N1` (stereo partly drawn), the IC50 (literature IC50, protein: BETA-SECRETASE 1, PDB entry 4bfd) is 96 nM (active).

Turning to `CN(C)c1ccc2c(c1)CCN(c1cccc(-c3cc(Nc4ccc(C(=O)N5CCOCC5)cn4)c(=O)n(C)c3)c1CO)C2=O`, under “literature IC50, protein: Tyrosine-protein kinase BTK, PDB entry 4rfy”, the IC50 is 100 nM (active).

Regarding `CC(=O)N[C@@H](Cc1cncn1CCCCCCCCc1ccccc1)C(=O)N[C@@H](CO)C(=O)N[C@H](C(N)=O)[C@@H](C)O[P+](O)(O)O`, where the note is “literature IC50, protein: Serine/threonine-protein kinase PLK1, PDB entry 4rcp”, the 50% inhibitory concentration (IC50) is 4420 nM (active).

`C[C@@H](O[P+](O)(O)O)[C@H](NC(=O)[C@H](CO)NC(=O)[C@H](Cc1cncn1CCCCCCCCc1ccccc1)NC(=O)CCNC(=O)c1ccc(CO)cc1)C(N)=O`: the IC50 (literature IC50, protein: Serine/threonine-protein kinase PLK1, PDB entry 4whh) was 40 nM (active).

On to `C[C@H](O[P+](O)(O)O)[C@H](NC(=O)[C@H](CO)NC(=O)[C@H](Cc1cncn1CCCCCCCCc1ccccc1)NC(=O)CCCNC(=O)c1ccccc1)C(N)=O`, for which the half-inhibitory concentration (IC50) (literature IC50, protein: Serine/threonine-protein kinase PLK1, PDB entry 4whl) is 400 nM (active).

As to `O=C(C/C=C1\C=C(C(=O)c2ccc(F)cc2)C=N1)C[C@@H](O)C(=O)O`, the IC50 (literature IC50, protein: DNA nucleotidylexotransferase, Tdt core, PDB entry 4iqu) was 580 nM (active).

On to `O=C(NO)c1coc(-c2ccccc2C(F)(F)F)n1`, for which the 50% inhibitory concentration (IC50) (literature IC50, protein: METHIONINE AMINOPEPTIDASE, PDB entry 4a6v) is 1900 nM (active).

On to `CN1CCN(c2ccc(N=C3CC(=O)N(c4ccc(Cl)cc4)N=C3c3ncn[nH]3)cc2)CC1`, for which the IC50 (literature IC50, protein: MEMBRANE PRIMARY AMINE OXIDASE, PDB entry 4bty) is 20 nM (active).

For the compound `COC1=CC2=C(C(=O)C1)C(=O)O[C@@H](C)CCCC(=O)[C@@H](O)[C@@H](O)C/C=C/2`, for the setting “literature IC50, protein: Mitogen-activated protein kinase 1, PDB entry 3w55”, the half-maximal inhibitory concentration (IC50) was 80 nM (active).

For the compound `COC1=CC2=C(C(=O)C1)C(=O)O[C@H](C)CCCC(=O)[C@@H](O)[C@@H](O)C/C=C/2`, the half-maximal inhibitory concentration (IC50) (literature IC50, protein: Mitogen-activated protein kinase 1, PDB entry 2E14) is 80 nM (active).

`NC(=O)c1cccc(N)c1`: the IC50 (literature IC50, protein: Tankyrase-2 TNKS2, PDB entry 4pml) is 30000 nM (active).

With `CCOc1ccc2cc(-c3nn(C(C)(C)C)c(N)c3C(N)=O)cnc2c1`, the IC50 (literature IC50, protein: Calmodulin-domain protein kinase 1 CDPK1, PDB entry 4ona) is 7 nM (active).

Take `CN(C)CCOc1ccc(-c2cc3c(NCCc4ccc(NC(=O)Nc5ccccc5)cc4)ncnc3o2)cc1`: the half-inhibitory concentration (IC50) (literature IC50, protein: Aurora kinase A (T288D mutation), PDB entry 4jbo) is 24 nM (active).

`O=C(Nc1ccccc1)Nc1ccc(CCNc2ncnc3oc(-c4ccc(OCCN5CCC(O)CC5)cc4)cc23)cc1`: the IC50 (literature IC50, protein: Aurora kinase A (T288D mutation), PDB entry 4jbp) was 41 nM (active).

Regarding `CC(C)(O/N=C(\C(=O)N[C@H](C=O)[C@@H](CNC(=O)NCc1cc(=O)c(O)cn1O)NS(O)(O)O)c1csc(N)n1)C(=O)O`, for the setting “literature IC50, protein: Penicillin-binding protein 3, PDB entry 4l0l”, the IC50 was 54 nM (active).

As to `CN1CCN(c2nc(O)c(Cc3ccc(Cl)c(Cl)c3)s2)CC1`, the IC50 (literature IC50, protein: Ectonucleotide pyrophosphatase/phosphodiesterase family member 2, PDB entry 3wav) was 180 nM (active).

For the compound `CCN1CCN(c2nc(O)c(Cc3ccc(Cl)c(Cl)c3)s2)CC1`, the half-inhibitory concentration (IC50) (literature IC50, protein: Ectonucleotide pyrophosphatase/phosphodiesterase family member 2, PDB entry 3waw) was 580 nM (active).

Regarding `c1ccc2c(c1)[nH]c1cncnc12`, for the setting “literature IC50, protein: DUAL SPECIFICITY PROTEIN KINASE TTK, PDB entry 4bi0”, the concentration for half-maximal inhibition (IC50) is 58600 nM (active).

Regarding `Cc1cccc(Cc2nn(C(C)(C)C)c3ncnc(N)c23)c1`, the concentration for half-maximal inhibition (IC50) (literature IC50, protein: Proto-oncogene tyrosine-protein kinase Src, PDB entry 4lgg) is 3 nM (active).

Take `O=CN1CCN(c2nc(-c3ccccc3)ns2)CC1`: under “literature IC50, protein: Fatty-acid amide hydrolase 1, PDB entry 4hbp”, the IC50 was 3.8 nM (active).

For `N=CCNC(=O)[C@@H]1C[C@@H](S(=O)(=O)c2ccccc2)C[C@H]1C(=O)N1CCOCC1`, for the setting “literature IC50, protein: CATHEPSIN S, PDB entry 4bsq”, the IC50 is 0.7 nM (active).

`C=C1CC[C@@H](O[C@H]2C[C@@](O)([C@H](C)NC(=O)c3[nH]c(C)c(Cl)c3Cl)[C@H](O)[C@@H](C)O2)[C@@H]2C=C[C@H](C)[C@H](/C(O)=C3/C(=O)[C@H](C(C)C)N([C@@H]4O[C@@H](C)[C@@H](OC(N)=O)[C@@H](OC(C)=O)[C@H]4OC)C3=O)[C@@H]12`: the IC50 runs as follows: (literature IC50, protein: DNA GYRASE SUBUNIT B GyrB24, PDB entry 4urm) 9 nM (active); (literature IC50, protein: DNA TOPOISOMERASE IV, B SUBUNIT ParE43, PDB entry 4url) 500 nM (active).

With `C/C=C\NC(=O)Nc1nc2cc(-c3cccnc3)c(=O)n(CCC(C)C)c2s1`, for the setting “literature IC50, protein: Topoisomerase IV subunit B, PDB entry 4mot”, the IC50 is 50 nM (active).

As for `COc1cc(-c2n[nH]c3ccc(C[C@@H](C#N)C(=O)NC(C)(C)CO)cc23)cc(OC)c1OC`, the half-inhibitory concentration (IC50) (literature IC50, protein: Ribosomal protein S6 kinase alpha-3 (T493M muation), PDB entry 4jg8) is 2.5 nM (active).

As for `O=C1N=Nc2nnc(-c3c(-c4ccccc4)nn4ccccc34)cc21`, for the setting “literature IC50, protein: Insulin receptor (K1278N mutation), PDB entry 4ibm”, the half-inhibitory concentration (IC50) was 1800 nM (active).

As for `Cc1ccccc1S(=O)(=O)N(CCN(Cc1cncn1C)c1ccc(C=N)cc1)CC1CCN(C(=O)OC(C)(C)C)CC1`, the IC50 (literature IC50, protein: CaaX farnesyltransferase alpha subunit Ram2, PDB entry 4lnb) was 275 nM (active).

For `COc1ccccc1-c1noc2nc(C)[nH]c(=O)c12`, the IC50 (literature IC50, protein: Class III chitinase ChiA1, PDB entry 4tx6) was 2600 nM (active).

Regarding `CC[C@H](C)[C@H](NC(=O)[C@@H](c1cc(Cl)cc(Cl)c1)N(C)C)C(=O)NCc1ccnc(C=N)n1`, under “literature IC50, protein: Protease AVP8, PDB entry 4pis”, the IC50 was 60 nM (active).

As to `COc1ccc([C@]2(C)CCSC(N)N2)cc1` (stereo partly drawn), the concentration for half-maximal inhibition (IC50) (literature IC50, protein: BETA-SECRETASE 1, PDB entry 4bek) is 41200 nM (active).

On to `O[P+](O)(O)C(Nc1ncnc2sc(-c3ccc(C4C=C4)cc3)cc12)[P+](O)(O)O`, for which the IC50 (literature IC50, protein: Farnesyl pyrophosphate synthase, human FPPS, PDB entry 4l2x) is 39 nM (active).

In the case of `Cc1ccc(-c2cc3c(NC([P+](O)(O)O)[P+](O)(O)O)ncnc3s2)cc1`, the IC50 (literature IC50, protein: Farnesyl pyrophosphate synthase, human FPPS, PDB entry 4jvj) was 22 nM (active).

For the compound `O=C(C[P+](O)(O)O)OC1[C@@H](O[P+](O)(O)O)[C@H](O[P+](O)(O)O)C(O[P+](O)(O)O)[C@H](O[P+](O)(O)O)[C@H]1O[P+](O)(O)O` (stereo partly drawn), the IC50 (literature IC50, protein: Inositol hexakisphosphate and diphosphoinositol-pentakisphosphate kinase 2 PPIP5K2, PDB entry 4nzm) is 140 nM (active).

In the case of `O=C(C[P+](O)(O)O)OC1[C@@H](O[P+](O)(O)O)[C@H](O[P+](O)(O)O)C(OCc2ccccc2)[C@H](O[P+](O)(O)O)[C@H]1O[P+](O)(O)O` (stereo partly drawn), the IC50 (literature IC50, protein: Inositol hexakisphosphate and diphosphoinositol-pentakisphosphate kinase 2 PPIP5K2, PDB entry 4nzn) is 420 nM (active).

With `CCCCCCNCC([P+](O)(O)O)[P+](O)(O)O`, the IC50 (literature IC50, protein: Farnesyl pyrophosphate synthase, PDB entry 4e1e) is 490 nM (active).

For the compound `CCCCCNCC([P+](O)(O)O)[P+](O)(O)O`, for the setting “literature IC50, protein: Farnesyl pyrophosphate synthase, PDB entry 4dwb”, the 50% inhibitory concentration (IC50) was 1840 nM (active).

For the compound `CCCNCC([P+](O)(O)O)[P+](O)(O)O`, under “literature IC50, protein: Farnesyl pyrophosphate synthase, PDB entry 4dxj”, the half-inhibitory concentration (IC50) is 38 nM (active).

As to `CCCCCCCNCC([P+](O)(O)O)[P+](O)(O)O`, the half-maximal inhibitory concentration (IC50) (literature IC50, protein: Farnesyl pyrophosphate synthase, PDB entry 4dwg) was 58 nM (active).

In the case of `CC(=O)N[C@H]1[C@@H](O[P+](O)(O)O[P+](O)(O)OC[C@H]2O[C@@H](n3ccc(=O)[nH]c3=O)[C@H](O)[C@@H]2O)O[C@H](CO)[C@@H](O)[C@@H]1O[C@H](C)C(=O)N[C@@H](C)C(=O)N[C@H](CCC(=O)N[C@@H](CSCCc1cn([C@@H]2[C@H](O)[C@@H](CO[P+](O)(O)O[C@H]3[C@@H](O)[C@H](n4ccc(N)nc4=O)O[C@@H]3CO[P+](O)(O)O[C@H]3[C@@H](O)[C@H](n4ccc(N)nc4=O)O[C@@H]3COP(O)O)O[C@H]2n2cnc3c(N)ncnc32)nn1)C(=O)N[C@H](C)C(=O)N[C@H](C)C(=O)O)C(=O)O`, the IC50 (literature IC50, protein: FemX, PDB entry 4ii9) was 930 nM (active).

Consider `CN(Cc1cnc2c(n1)C(N)NC(N)N2)c1ccc(C(=O)N[C@@H](CCC(=O)O)C(=O)O)cc1` (stereo partly drawn), for which the IC50 (literature IC50, protein: Lactobacillus casei dihydrofolate reductase, PDB entry 1ao8) was 6 nM (active).
